# From PubChem BioAssay (EPA / NIEHS)
# Records with an inconclusive call do not appear. The source made the active and inactive calls. Rule for the calls: active = hit-call score of the fitted dose curve at least 0.9, where 1 is the maximum; inconclusive = response in the unintended direction; inactive = score below 0.9.
# Assay: ATG_XTT_Cytotoxicity: Cytotoxicity Assessment in the Attagene TRANS-FACTORIAL HepG2 Assay (AID 2283584);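 for AC50: XTT signal for cell number as viability in transfected HepG2 cells; cells exposed to compound for 24 h before reading; active means loss of viability signal versus DMSO baseline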
# Outline: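 Transfect HepG2 with GAL4-UAS reporter units, dose compound, incubate 24 h, then measure viable cell number by XTT. Fit concentration response against DMSO baseline.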
SMILES,AC50,outcome
O=C1C=CC(=O)N1c1ccc(Cc2ccc(N3C(=O)C=CC3=O)cc2)cc1,157 µM (active),
Nc1c(Br)cc([N+](=O)[O-])cc1Br,,inactive
O=C=Nc1cccc2c(N=C=O)cccc12,,inactive
CC(C)(C)c1cc(CCC(=O)OCC(COC(=O)CCc2cc(C(C)(C)C)c(O)c(C(C)(C)C)c2)(COC(=O)CCc2cc(C(C)(C)C)c(O)c(C(C)(C)C)c2)COC(=O)CCc2cc(C(C)(C)C)c(O)c(C(C)(C)C)c2)cc(C(C)(C)C)c1O,,inactive
CC(C)(C)C(=O)C1C(=O)c2ccccc2C1=O,,inactive
CCCC(=O)OCC(COC(=O)CCC)OC(=O)CCC,,inactive
CN(C)C(C)(C)CO,,inactive
Cc1ccc(S(=O)(=O)C(I)I)cc1,62.8 µM (active),
CCCCCCCC/C=C\CCCCCCCC(=O)N(C)CC(=O)O,128 µM (active),
OCCCc1cccnc1,,inactive
O=c1cccc[nH]1,,inactive
CC(C)=CCCC(C)O (configuration not stated),,inactive
CC(C)OC=O,,inactive
COc1ccccc1C=O,,inactive
CC(=O)C=O,,inactive
Oc1ccc(C2(c3ccc(O)c(C4CCCCC4)c3)CCCCC2)cc1C1CCCCC1,33.8 µM (active),
c1ccc(C[P+](c2ccccc2)(c2ccccc2)c2ccccc2)cc1,,inactive
O=C(Cl)c1ccc(Cl)cc1Cl,,inactive
CCc1cc(Cc2cc(CC)c(N)c(CC)c2)cc(CC)c1N,,inactive
CCc1cccc(C)c1N(C(=O)C(=O)O)C(C)COC (configuration not stated),,inactive
CC(=O)c1ccccc1N,,inactive
CCCCCCCCCCCC(=O)Cl,,inactive
